Percent Effect data for 104 compounds are collected here from ChEMBL document CHEMBL3988442, “University of Dundee, Small-Polar-MMV Screening Library” (2021).

Structures are written as SMILES. About 300 (0.45%) of roughly 67,000 compounds showed an effect of 50% or more. For the sample, strong results were picked, then their nearest neighbours and some compounds at random.

Chain of Polyketide synthase Pks13 (Mycobacterium tuberculosis (strain ATCC 25618 / H37Rv)) (I6X8D2 whole entry): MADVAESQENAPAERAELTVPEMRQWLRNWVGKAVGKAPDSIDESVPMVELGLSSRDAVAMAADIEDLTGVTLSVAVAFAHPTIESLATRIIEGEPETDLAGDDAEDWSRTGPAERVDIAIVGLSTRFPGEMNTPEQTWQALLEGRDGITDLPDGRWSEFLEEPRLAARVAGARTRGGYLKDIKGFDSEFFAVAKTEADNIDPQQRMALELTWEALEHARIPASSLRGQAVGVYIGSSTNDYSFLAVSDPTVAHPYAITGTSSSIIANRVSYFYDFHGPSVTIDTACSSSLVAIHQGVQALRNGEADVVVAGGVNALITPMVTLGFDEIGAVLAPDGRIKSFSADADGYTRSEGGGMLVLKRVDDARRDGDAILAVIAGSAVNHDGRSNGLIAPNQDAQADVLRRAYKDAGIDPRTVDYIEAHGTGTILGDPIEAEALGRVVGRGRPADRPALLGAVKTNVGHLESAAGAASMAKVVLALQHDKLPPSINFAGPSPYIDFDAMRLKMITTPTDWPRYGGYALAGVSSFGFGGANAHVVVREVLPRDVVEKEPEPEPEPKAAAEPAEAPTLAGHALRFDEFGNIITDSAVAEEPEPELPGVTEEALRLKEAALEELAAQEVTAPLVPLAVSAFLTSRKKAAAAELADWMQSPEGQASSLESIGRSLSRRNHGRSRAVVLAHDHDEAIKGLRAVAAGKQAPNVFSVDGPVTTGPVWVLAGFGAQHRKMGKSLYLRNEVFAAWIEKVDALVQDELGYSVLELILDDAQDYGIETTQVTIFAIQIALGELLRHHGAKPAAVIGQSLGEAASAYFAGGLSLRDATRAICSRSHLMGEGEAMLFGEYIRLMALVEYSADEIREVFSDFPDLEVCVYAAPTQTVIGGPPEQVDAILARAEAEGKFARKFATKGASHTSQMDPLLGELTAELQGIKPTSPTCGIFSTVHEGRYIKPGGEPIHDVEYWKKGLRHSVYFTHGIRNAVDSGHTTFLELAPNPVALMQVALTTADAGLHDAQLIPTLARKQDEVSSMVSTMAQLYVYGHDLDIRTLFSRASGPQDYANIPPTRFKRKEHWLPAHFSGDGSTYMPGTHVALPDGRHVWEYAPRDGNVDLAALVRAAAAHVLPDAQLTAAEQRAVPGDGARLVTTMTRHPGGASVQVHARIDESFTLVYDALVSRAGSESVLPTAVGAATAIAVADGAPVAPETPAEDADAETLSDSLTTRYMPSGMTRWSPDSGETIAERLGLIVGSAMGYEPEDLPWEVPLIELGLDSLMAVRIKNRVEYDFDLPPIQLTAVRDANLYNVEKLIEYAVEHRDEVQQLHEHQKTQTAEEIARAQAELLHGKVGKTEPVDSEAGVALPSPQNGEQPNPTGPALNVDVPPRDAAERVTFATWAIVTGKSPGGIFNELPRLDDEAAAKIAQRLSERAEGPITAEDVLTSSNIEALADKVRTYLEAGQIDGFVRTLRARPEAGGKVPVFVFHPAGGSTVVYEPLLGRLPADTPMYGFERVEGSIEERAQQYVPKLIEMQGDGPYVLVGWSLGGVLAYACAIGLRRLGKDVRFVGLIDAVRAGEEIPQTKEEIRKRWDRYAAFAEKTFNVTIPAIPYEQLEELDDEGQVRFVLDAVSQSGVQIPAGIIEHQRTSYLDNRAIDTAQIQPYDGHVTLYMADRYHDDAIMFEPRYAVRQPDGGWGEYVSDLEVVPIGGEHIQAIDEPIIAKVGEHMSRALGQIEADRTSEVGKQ

The assay has as its target Polyketide synthase Pks13 (Mycobacterium tuberculosis (strain ATCC 25618 / H37Rv)) (UniProt I6X8D2). The assay is described as follows: Mycobacterium tuberculosis Polyketide synthase 13 Thioesterase (PKS13). The assay is classed as functional. On the set-up: scale not given: in the data most compounds retested in dose-response had high values. The note with it: 30 µM.
For `CCc1nc(C2CCCN2C(=O)c2nc(C)n3ccccc23)no1` (centres undefined), the Percent Effect worked out at 75.3%.

Turning to `Cn1nccc1CCC(=O)N1CCCC(c2cnccn2)C1` (centres undefined), the Percent Effect came to 54.2%. In the case of `CC(=O)c1cccc(NS(=O)(=O)c2cc(C)c(C(=O)O)s2)c1`, the Percent Effect was 11.7%. Turning to `COc1ccc(C(=O)Nc2cccc(SC)c2)c(OC)n1`, the Percent Effect was -19.8%. As to `O=C(Nc1cccnc1)[C@@H]1C[C@H]2OCC[C@H]2N(Cc2nccs2)C1`, the Percent Effect is -10.3%. Then `Cc1nnc([C@H]2CC[C@@H]3[C@@H](CCN3CC3CCOCC3)O2)o1`, with -25.5%; and `COc1cc(N2C[C@@H]3CC[C@H](C2)N(CC2CCC2)C3=O)ncn1`, with -4.75%. For `Cc1nnc([C@H]2CC[C@@H]3[C@@H](CCN3Cc3c(C)noc3C)O2)o1`, the Percent Effect was -7.83%. Take `CN(Cc1ccccc1)C(=O)c1nc(S(C)(=O)=O)n2ccccc12`: the Percent Effect is -33.7%.

Regarding `CCn1cc(-c2cc(C(F)F)n3nc(CCC(=O)O)nc3n2)cn1`, the Percent Effect is 32.3%. On to `Nc1cc(C(=O)NCC2CCN(Cc3cccc(O)c3)C2)ccn1` (centres undefined), for which the Percent Effect is -14.3%. As for `Cc1ccc(CC(=O)N2CC[C@@H]3NC(=O)CC[C@@H]32)cc1`, the Percent Effect is -1.54%.

Take `COc1ccc(CCNC(=O)C(C)Nc2ccc(C)c(C)c2)cc1` (centres undefined): the Percent Effect is 1.46%.

In the case of `CCOc1c(Br)cc(/C=C/c2ncc(C(=O)O)s2)cc1OC`, the Percent Effect was -5.74%. For `CC1(NC(=O)Cc2csc(-c3ccccc3Cl)n2)CCS(=O)(=O)C1` (centres undefined), the Percent Effect was -7.78%. As for `CC(=O)NCC(=O)N1C[C@H](OCc2cccnc2)[C@H]2COC[C@H]21`, the Percent Effect was -10.5%. For the compound `C[C@H](NC(=O)c1cccc(CCC(C)(C)O)c1)C(N)=O`, the Percent Effect came out at 54%. For the compound `Cc1noc(C)c1CN1CC[C@H]2[C@H]1CCN2CC1CCOCC1`, the Percent Effect is 10.3%. Consider `CN(C)CCN1CCC(CNCc2c[nH]nc2C(C)(C)C)CC1`, for which the Percent Effect turned out to be -14.5%.

Turning to `COc1ccc(CN2CC[C@H]3CO[C@H](CNC(=O)N(C)C)[C@H]3C2)cc1`, the Percent Effect was -14.2%.

For the compound `CCOCC(=O)N1C[C@@H]2CC[C@H](C1)N(Cc1ccccn1)C2=O`, the Percent Effect was -4.9%. On to `CCNC(=O)c1nnc2ccc(N3CCOCC3)cc2n1`, for which the Percent Effect was 48.2%.

In the case of `Cc1cc(-c2cnn(CCNC(=O)C3CC3)c2C2CC2)on1`, the Percent Effect stood at -12%. As for `Cc1cnc(CNC(=O)[C@@]23CCO[C@@H]2CCN(c2ncccn2)C3)cn1`, the Percent Effect was -4.01%. For `Cn1c(NCC(=O)N2CCCC2)c(C#N)c(=O)n(C)c1=O`, the Percent Effect was found to be 51.5%. As for `CC(=O)N1CCN2C(=O)N(Cc3ccc(F)cc3)C[C@H]2C1`, the figure is -33.1%; as for `c1ccc2oc(CN3CCCCC3Cn3cncn3)nc2c1` (centres undefined), -0.333%; as for `COc1ncccc1C(=O)N1CC[C@H]2C[C@@H](C)O[C@@H]2C1`, -30.1%.

`CC(C)c1noc(CN(CCC2CCCCC2)CC(N)=O)n1`: the Percent Effect was determined as -4.56%. For `Cc1cccc(C(C)CNS(=O)(=O)CCCC#N)c1` (centres undefined), the Percent Effect was determined as 50.7%.

Turning to `c1ccc(COC[C@H]2CC[C@H]3[C@H](CCN3c3ncccn3)O2)nc1`, the Percent Effect is -8.11%.

As for `CNc1ncc(CN(C)C(=O)c2cccc(-n3cccn3)c2)cn1`, the Percent Effect was -5.61%. As for `Cc1noc([C@H]2C[C@H]3CN(C(=O)Cc4ccsc4)CC[C@H]3O2)n1`, the figure is -10.9%; as for `Cn1c(Cn2ncc(N3CCCCC3)cc2=O)nc2ccccc21`, 91%; as for `CC(C)CN1C(=O)CO[C@@H]2CN(C(=O)NC(C)C)C[C@H]21`, -42.5%. As to `O[C@]12CCNC[C@H]1CN(c1ccnc3ccccc13)CC2`, the Percent Effect is -11.7%. With `O=C(NC1CC1)[C@H]1C[C@H]2OCC[C@H]2N(Cc2cccnc2)C1`, the Percent Effect was 1.16%.

With `O=C(C1CC1)N1C[C@H]2CCCN(S(=O)(=O)c3cccc(F)c3)[C@H]2C1`, the Percent Effect was found to be -2.59%.

In the case of `Cc1cnn(CC(C)NCC(=O)NCCOc2ccccc2)c1` (centres undefined), the Percent Effect was determined as 95.2%. As for `O=C([C@@H]1COC[C@H]2CN(C3CCOCC3)C[C@H]21)N1CCCO1`, the Percent Effect is 35.9%.

With `Cc1cc(C)n(CCN(C)c2ccc(-c3nc(C4CC4)no3)cn2)n1`, the Percent Effect is 0.156%. As for `CC1(NC(=O)Cc2csc(C(C)(C)C)n2)CCS(=O)(=O)C1` (centres undefined), the figure is -0.313%; as for `CCOc1ccc2nc(CN3CCOC(CN)C3)ccc2c1` (centres undefined), 70.3%; as for `CCC(=O)N1CCCCC[C@@H]2[C@@H]1[C@H](c1cccc(F)c1)CN2C`, -27%.

Regarding `Cc1cc(C(=O)NCCN2CCC(C)CC2)nn1C(C)(C)C`, the Percent Effect was -8.5%. In the case of `Cc1cnn(CC2CN(Cc3nnc(C(C)C)o3)CCO2)c1` (centres undefined), the Percent Effect was -12.6%.

Consider `O=C(NC1CC1)[C@@H]1CCO[C@@H]2CCN(C3CCOCC3)C[C@H]21`, for which the Percent Effect was -9.37%. As for `O=C(NCC1CC1)[C@@H]1CCO[C@@H]2CCN(Cc3ccc(F)cc3)C[C@H]21`, the figure is -0.289%. As for `O=C(Nc1cc(CSCCO)ccn1)c1ccc(Cl)o1`, the Percent Effect stood at 62%. Turning to `Cn1cc(I)c(C(=O)NCCCn2cc(Br)cn2)n1`, the Percent Effect was 55%. Take `Cc1nnc(N2C[C@@H](OCC3CCCC3)[C@H]3OCCC[C@H]32)s1`: the Percent Effect was found to be -34.8%.

Turning to `Cc1cc(C)n(-c2nc(C(=O)NCCN3CCC(C)CC3)cs2)n1`, the Percent Effect was 51.2%. On to `CN(C)C(=O)c1cc2c(nc1NCC1CC1)CCN(CC1CC1)CC2`, for which the Percent Effect is -12.7%.

With `c1ccc(CN2CCO[C@H]3[C@H](OCCN4CCCC4)CC[C@@H]32)nc1`, the Percent Effect amounted to -5.53%. As for `CC(NC(=O)N1CCC(CO)CC1)c1csc2ccccc12` (centres undefined), the Percent Effect was 53%. For the compound `CCS(=O)(=O)N1CCc2cc(C(=O)NC)c(NCC3CC3)nc2CC1`, the Percent Effect worked out at 23.6%. On to `CC(=O)N1N=C(c2ccco2)OC1C(=O)NCC(C)C` (centres undefined), for which the Percent Effect is 52.5%.

Take `Cc1ncc2c(n1)CCN(CCCc1nc3ccccc3o1)C2`: the Percent Effect was 0.614%. As for `Cc1ccnc(OC[C@]23COC[C@H]2CN(C(=O)c2cnccn2)C3)n1`, the Percent Effect turned out to be -10.7%. As for `CC(O)CN1CCC(CNCc2cccc(C(=O)N(C)C)c2)CC1` (centres undefined), the figure is -0.155%; as for `Cc1cc(NCc2cccc(C#N)c2)ccc1C(N)=O`, -10.5%; as for `CNC(=O)CN([C@H]1C[C@H]2CCOC[C@H]2C1)S(=O)(=O)c1ccccc1`, -2.79%.

For the compound `Cc1nnc2n1CCN(C(=O)c1cc3cc(F)ccc3[nH]1)C2`, the Percent Effect was -0.338%. With `CNC(=O)c1cc2c(nc1NC(C)C)CCNCC2`, the Percent Effect stood at 73.6%. For the compound `CS(=O)(=O)NCc1cc(-c2cc(F)cc(F)c2)nc(N2CC[C@H](O)C2)n1`, the Percent Effect came out at 147%. On to `COc1cccc(C(O)CN2CCN(c3cccc(C)c3)CC2)c1` (centres undefined), for which the Percent Effect was found to be 0.857%. For the compound `COCCN1C(=O)[C@]2(CC[C@@H]3CN(Cc4ccccc4F)C[C@@H]32)N=C1C`, the Percent Effect was -17.4%.

Consider `Cc1cnn(CCNCC(=O)NCCOc2ccccc2)c1`, for which the Percent Effect is -11.4%.

In the case of `O=C(C1CCC1)N1C[C@@H]2CC[C@H](C1)N(S(=O)(=O)c1ccccc1)C2`, the Percent Effect came out at -44.5%.

For `c1ccc(OCC2C[C@@H]3[C@@H](C2)OCCN3CC2CCOCC2)nc1` (some centres undefined), the Percent Effect was -0.0246%.

For the compound `CC(C)Nc1nc2c(cc1C(=O)NCC1CC1)CCN(S(C)(=O)=O)CC2`, the Percent Effect was determined as 85.6%.

Consider `c1csc(-c2noc(CCCN3CCCC3Cn3cncn3)n2)c1` (centres undefined), for which the Percent Effect was determined as 111%. With `O=C(c1ccccc1F)N1CC[C@@H]2CN(c3ncccn3)CCO[C@@H]2C1`, the Percent Effect was 12%.

As to `CCC(CNc1ncnc2oc(C)nc12)Cc1ccccc1` (centres undefined), the Percent Effect was -13.8%.

For `N#Cc1cccc(N2CCC(CO)(CCCc3ccccc3)CC2)n1`, the Percent Effect came out at 67.6%. `Cc1nc2c(Nc3ccc(C#N)cc3)nc(N)nc2n1C`: the Percent Effect is 18.1%. Regarding `O=C([C@@H]1C[C@@H]2CCN(Cc3ccccn3)C[C@H]2O1)N1CCCO1`, the Percent Effect turned out to be -7.04%. Regarding `CC(C)c1nnc(NC(=O)CSCc2cc(=O)n3ccccc3n2)s1`, the Percent Effect was -12.4%. Regarding `O=C(c1cnccn1)N1CCN2C[C@H](OCc3ccccn3)C[C@H]2C1`, the Percent Effect came out at -10.5%. Turning to `CSCCCN1C[C@H]2CC[C@@H]1CN(Cc1[nH]cnc1C)C2`, the Percent Effect was -11.9%. Turning to `Cc1cc(C)n(-c2cncc(NCCNC(=O)CC3CCCC3)n2)n1`, the Percent Effect was -10.3%. Then `CNC(=O)[C@H]1C[C@@H]2CN(C(=O)c3cncc(C)c3)C[C@@H]2N1C`, with 19.6%. Turning to `N#Cc1ccc(C(=O)O)nc1/C=C/c1cccc(F)c1`, the Percent Effect was found to be -26.4%.

Consider `O=C1CC(c2ccc(O)cc2)c2sc(C(=O)O)c(-c3ccccc3)c2N1` (centres undefined), for which the Percent Effect was -18.2%.

As for `CC(=O)N1CCCN(C(=O)NC(C)c2csc3ccccc23)CC1` (centres undefined), the Percent Effect is -15.4%. Then `O=C(c1cnccn1)N1CC[C@H]2C[C@@H](c3ccncn3)O[C@@H]2C1`, with -4.56%. Then `CN(C)C[C@H]1OC[C@@H]2CCN(C(=O)NCc3cccc(F)c3)C[C@@H]21`, with -18.3%; and `N#Cc1cc(C#N)c(SCC(=O)Nc2ccc(F)cc2)nc1N`, with 65.2%; and `O=C(NCCc1ccccc1)N1C[C@H]2C[C@H](C(=O)N3CCCC3)[C@@H](C1)O2`, with -28.3%.

Take `Cc1cccc(COc2ccc(NC(=O)C(C)NC(N)=O)c(C)c2)c1` (centres undefined): the Percent Effect came to 53%. Then `N#Cc1cc(C#N)c(SCC(=O)NCc2ccc(F)cc2)nc1N`, with -6.72%. Then `C1CC(N2C[C@@H]3COC[C@]3(COCC3CCOCC3)C2)C1`, with -9.77%; and `O=C(NCCCO)c1cc(-c2cc[nH]n2)n2ccccc12`, with 48.6%; and `COc1cccc(C(=O)N2CCc3c(nc(N)[nH]c3=O)C2)c1OC`, with -13.9%. For the compound `COCCN1C[C@H]2CCN(C(=O)c3cc(C)on3)CC[C@H]2S1(=O)=O`, the Percent Effect was -423%. `Cc1ccc(-c2nnc([C@H]3CCN(C4CCC4)C3)o2)cc1`: the Percent Effect was 11.8%. Consider `Cc1cc(C)n(-c2cncc(NCCC(=O)NC(C)C)n2)n1`, for which the Percent Effect came out at 62.4%.

In the case of `CCN(CC)C(=O)c1nnc2ccc(N3CCOCC3)cc2n1`, the Percent Effect worked out at 51.7%. For `Cc1ccc2[nH]c(CO[C@H]3CN(C(=O)C4CC4)C[C@H]3F)nc2c1`, the Percent Effect was 17.3%. With `CCS(=O)(=O)N1C[C@H](c2nc(C)no2)C[C@H]2OCC[C@H]21`, the Percent Effect is 5.36%. Turning to `O=c1ccc2c(n1Cc1ccncc1)CCN(Cc1ccoc1)CC2`, the Percent Effect was 6.04%. As for `Cc1cnc(N2CCCC(O)C2)nc1-c1ccnn1C` (centres undefined), the Percent Effect is 5.81%. Take `CCN1C[C@H]2CCN(C(=O)C3CCCO3)CC[C@H]2S1(=O)=O` (some centres undefined): the Percent Effect is -20.2%. For the compound `C/C(NC(=O)c1ccco1)=C1/C(=O)C[C@@H]2[C@H]1C2(C)C`, the Percent Effect stood at 0.624%.
